For assay [1], the target named is human Peroxisome Proliferator-activated Receptor delta (PPARd), PPARD (gene 5467) (UniProt Q03181). In words: ATG_PPARd_TRANS: Attagene TRANS-FACTORIAL HepG2 Assay for human Peroxisome Proliferator-activated Receptor delta (PPARd) (AID 2283002). An outline of the steps: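 Read-out is induced reporter mRNA, quantified by RT-PCR with fluorescent labelling and capillary electrophoresis after 24 h dosing. Cells are HepG2 transiently carrying multiple GAL4-UAS reporter units driven by exogenous NR-GAL4 chimeras; DMSO serves as baseline.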
Sequence of human Peroxisome Proliferator-activated Receptor delta (PPARd), PPARD (gene 5467) (Q03181 whole entry, looked up, the tested form may be a part): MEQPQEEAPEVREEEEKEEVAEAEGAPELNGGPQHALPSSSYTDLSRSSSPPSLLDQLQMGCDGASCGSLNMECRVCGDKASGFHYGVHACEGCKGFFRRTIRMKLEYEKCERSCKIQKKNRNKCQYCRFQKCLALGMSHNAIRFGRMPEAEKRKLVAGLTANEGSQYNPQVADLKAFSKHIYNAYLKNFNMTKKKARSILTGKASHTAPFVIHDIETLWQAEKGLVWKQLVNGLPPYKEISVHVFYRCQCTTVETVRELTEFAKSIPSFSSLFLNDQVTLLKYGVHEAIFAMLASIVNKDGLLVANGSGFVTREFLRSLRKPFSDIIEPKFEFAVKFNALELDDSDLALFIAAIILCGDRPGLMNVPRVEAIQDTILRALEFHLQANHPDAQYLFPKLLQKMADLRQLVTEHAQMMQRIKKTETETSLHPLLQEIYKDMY

In assay [2] the target is Peroxisome proliferator-activated receptor gamma (Homo sapiens) (UniProt P37231). In words: ATG_PPARg_TRANS: Attagene TRANS-FACTORIAL HepG2 Assay for human Peroxisome Proliferator-activated Receptor-gamma (PPARg) (AID 2283007). An outline of the steps:
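Read-out: reporter mRNA induction, detected by fluorescence after RT-PCR and capillary electrophoresis. Transiently transfected human HepG2 liver cells carrying a chimeric NR-Gal4 construct were dosed for 24 h; activity was fitted upward relative to DMSO.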

Assay [3] concerns the target Nuclear receptor subfamily 1 group I member 2 (Homo sapiens) (UniProt O75469). In words: ATG_PXR_TRANS: Attagene TRANS-FACTORIAL HepG2 Assay for human Pregnane X Receptor (PXR) (AID 2283008). Put shortly:
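Trans-factorial format: exogenous NR-Gal4 fusion activity, not endogenous factor, in transfected human HepG2 liver cells. After 24 h dosing, RNA isolated, reverse-transcribed, amplified and resolved by capillary electrophoresis; induction scored versus DMSO.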

The target in assay [4] is human RAR-related Orphan Receptor gamma (RORg), RORC (gene 6097) (UniProt P51449). In words: ATG_RORg_TRANS: Attagene TRANS-FACTORIAL HepG2 Assay for human RAR-related Orphan Receptor gamma (RORg) (AID 2283011). Put shortly:
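Reporter transcripts from a transfected RORg-GAL4 chimera in HepG2 cells were quantified 24 h after dosing by RT-PCR, 6-FAM labelling, HpaI digestion and capillary electrophoresis; increases over DMSO baseline were fitted.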

In assay [5] the target is Retinoic acid receptor RXR-alpha (Homo sapiens) (UniProt P19793). The assay is described as follows: ATG_RXRa_TRANS: Attagene TRANS-FACTORIAL HepG2 Assay for human Retinoid X Receptor alpha (RXRa) (AID 2283012). An outline of the steps: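 TRANS format reporting activity of exogenous RXRa-Gal4 chimera in transiently transfected HepG2, 24 h exposure. Reporter transcripts quantified by RT-PCR with capillary electrophoresis, with gain of signal scored relative to DMSO.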
Sequence of Retinoic acid receptor RXR-alpha (Homo sapiens) (P19793 whole entry, looked up, the tested form may be a part): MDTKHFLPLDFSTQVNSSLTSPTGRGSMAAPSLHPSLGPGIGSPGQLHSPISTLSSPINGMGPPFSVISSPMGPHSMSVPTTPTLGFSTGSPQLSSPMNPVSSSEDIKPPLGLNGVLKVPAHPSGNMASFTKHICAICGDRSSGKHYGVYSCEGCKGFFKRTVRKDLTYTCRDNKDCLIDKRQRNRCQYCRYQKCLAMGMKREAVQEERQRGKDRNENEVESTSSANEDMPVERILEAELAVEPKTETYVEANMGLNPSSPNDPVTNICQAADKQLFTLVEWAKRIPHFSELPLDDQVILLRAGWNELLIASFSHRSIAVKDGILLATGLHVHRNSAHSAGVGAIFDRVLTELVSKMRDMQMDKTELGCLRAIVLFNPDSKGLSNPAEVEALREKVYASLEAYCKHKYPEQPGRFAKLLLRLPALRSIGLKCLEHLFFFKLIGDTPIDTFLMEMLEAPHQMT

Assay [6] concerns the target human RAR-related Orphan Receptor beta (RORb), RORB (gene 6096) (UniProt Q92753). The assay is described as follows: ATG_RORb_TRANS: Attagene TRANS-FACTORIAL HepG2 Assay for human RAR-related Orphan Receptor beta (RORb) (AID 2283010). Put shortly:
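Read-out is reporter mRNA induction, quantified by RT-PCR with fluorescent capillary electrophoresis, 24 h post-dose in transiently transfected HepG2 expressing exogenous NR-Gal4 chimera. Activity fitted upward versus DMSO.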

In assay [7] the target is human Retinoic Acid Receptor gamma (RARg), RARG (gene 5916) (UniProt P13631). The assay is described as follows: ATG_RARg_TRANS: Attagene TRANS-FACTORIAL HepG2 Assay for human Retinoic Acid Receptor gamma (RARg) (AID 2283009). An outline of the steps: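 Transactivation of exogenous RARg-Gal4 fusion measured as reporter transcript induction after 24 h in transfected HepG2 cells. RNA reverse-transcribed, amplified, fluorescently labeled and resolved by capillary electrophoresis; increase relative to DMSO.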
Sequence of human Retinoic Acid Receptor gamma (RARg), RARG (gene 5916) (P13631 whole entry, looked up, the tested form may be a part): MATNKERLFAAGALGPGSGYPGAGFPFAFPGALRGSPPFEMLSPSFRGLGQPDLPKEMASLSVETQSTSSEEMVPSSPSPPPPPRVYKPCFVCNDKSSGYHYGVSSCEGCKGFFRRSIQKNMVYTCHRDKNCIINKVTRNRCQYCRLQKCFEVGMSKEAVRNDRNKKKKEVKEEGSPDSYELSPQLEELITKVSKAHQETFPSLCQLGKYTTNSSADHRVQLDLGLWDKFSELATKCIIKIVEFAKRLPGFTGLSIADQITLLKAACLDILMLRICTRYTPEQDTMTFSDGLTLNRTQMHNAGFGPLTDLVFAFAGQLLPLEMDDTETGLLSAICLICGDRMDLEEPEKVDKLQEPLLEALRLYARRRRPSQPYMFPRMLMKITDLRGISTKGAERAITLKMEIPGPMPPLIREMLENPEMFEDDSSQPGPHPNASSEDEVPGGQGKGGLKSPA

Read-out in assay [8]: Intercellular Adhesion Molecule 1 (ICAM1), ICAM1 (gene 3383)
In words: BSK_3C_ICAM1: BioMAP Diversity Plus: 3C Assay for Intercellular Adhesion Molecule 1 (ICAM1) Biomarker Activity (AID 2283003; active means hit-call score of the fitted dose curve at least 0.9, where 1 is the maximum; inactive means score below 0.9). Conditions: primary human endothelial cells (HUVEC); actives raise or lower the signal. Put shortly: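 ELISA readout of ICAM1 in human umbilical vein endothelial cells in the 3C system, taken 24 h post-dose. Gain or loss of signal versus DMSO was fitted in both directions, with SRB total-protein staining run in parallel.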

Results filed as inconclusive are left out. The source made the active and inactive calls. How the source made its calls, unless noted: active means hit-call score of the fitted dose curve at least 0.9, where 1 is the maximum; inconclusive means response in the unintended direction; inactive means score below 0.9.

Sequence of Peroxisome proliferator-activated receptor gamma (Homo sapiens) (P37231 whole entry, looked up, the tested form may be a part): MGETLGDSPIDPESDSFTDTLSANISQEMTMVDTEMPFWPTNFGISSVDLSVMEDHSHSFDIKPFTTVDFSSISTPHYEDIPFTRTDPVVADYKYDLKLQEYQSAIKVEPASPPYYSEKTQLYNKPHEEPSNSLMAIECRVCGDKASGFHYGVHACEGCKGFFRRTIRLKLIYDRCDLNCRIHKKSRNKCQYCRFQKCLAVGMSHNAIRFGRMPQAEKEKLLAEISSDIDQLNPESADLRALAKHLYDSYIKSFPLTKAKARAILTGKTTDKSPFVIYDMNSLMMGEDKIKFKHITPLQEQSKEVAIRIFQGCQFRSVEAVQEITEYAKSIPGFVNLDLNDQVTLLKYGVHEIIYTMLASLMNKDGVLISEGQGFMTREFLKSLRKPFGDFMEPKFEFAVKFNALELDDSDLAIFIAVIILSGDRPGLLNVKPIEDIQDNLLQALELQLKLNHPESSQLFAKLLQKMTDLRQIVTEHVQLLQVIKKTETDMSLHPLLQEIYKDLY
Sequence of human RAR-related Orphan Receptor gamma (RORg), RORC (gene 6097) (P51449 whole entry, looked up, the tested form may be a part): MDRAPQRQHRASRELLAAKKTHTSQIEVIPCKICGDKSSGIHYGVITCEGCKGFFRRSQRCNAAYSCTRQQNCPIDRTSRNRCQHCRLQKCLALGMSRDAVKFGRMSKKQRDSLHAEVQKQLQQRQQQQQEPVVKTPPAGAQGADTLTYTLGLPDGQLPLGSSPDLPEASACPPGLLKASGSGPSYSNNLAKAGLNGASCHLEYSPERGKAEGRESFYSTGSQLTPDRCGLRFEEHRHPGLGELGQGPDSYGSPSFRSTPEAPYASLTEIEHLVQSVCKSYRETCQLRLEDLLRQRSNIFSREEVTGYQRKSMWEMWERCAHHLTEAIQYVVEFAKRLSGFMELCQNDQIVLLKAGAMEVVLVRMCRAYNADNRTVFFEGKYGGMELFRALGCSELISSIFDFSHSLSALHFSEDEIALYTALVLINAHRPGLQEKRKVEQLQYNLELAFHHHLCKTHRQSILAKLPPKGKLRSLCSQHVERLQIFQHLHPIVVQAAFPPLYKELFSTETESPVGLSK
Sequence of human RAR-related Orphan Receptor beta (RORb), RORB (gene 6096) (Q92753 whole entry, looked up, the tested form may be a part): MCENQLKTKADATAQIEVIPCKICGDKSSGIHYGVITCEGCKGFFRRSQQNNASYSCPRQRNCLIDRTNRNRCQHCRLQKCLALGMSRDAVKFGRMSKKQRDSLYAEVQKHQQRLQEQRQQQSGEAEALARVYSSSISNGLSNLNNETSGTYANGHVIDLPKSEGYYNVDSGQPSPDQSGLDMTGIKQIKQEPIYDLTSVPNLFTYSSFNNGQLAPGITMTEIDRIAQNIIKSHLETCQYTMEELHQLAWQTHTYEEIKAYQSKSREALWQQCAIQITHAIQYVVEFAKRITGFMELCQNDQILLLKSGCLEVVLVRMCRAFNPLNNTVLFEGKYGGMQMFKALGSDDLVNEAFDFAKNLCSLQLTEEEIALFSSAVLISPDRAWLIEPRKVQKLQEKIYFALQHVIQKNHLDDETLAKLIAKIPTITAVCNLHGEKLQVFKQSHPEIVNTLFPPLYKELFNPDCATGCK
Sequence of Nuclear receptor subfamily 1 group I member 2 (Homo sapiens) (O75469 whole entry, looked up, the tested form may be a part): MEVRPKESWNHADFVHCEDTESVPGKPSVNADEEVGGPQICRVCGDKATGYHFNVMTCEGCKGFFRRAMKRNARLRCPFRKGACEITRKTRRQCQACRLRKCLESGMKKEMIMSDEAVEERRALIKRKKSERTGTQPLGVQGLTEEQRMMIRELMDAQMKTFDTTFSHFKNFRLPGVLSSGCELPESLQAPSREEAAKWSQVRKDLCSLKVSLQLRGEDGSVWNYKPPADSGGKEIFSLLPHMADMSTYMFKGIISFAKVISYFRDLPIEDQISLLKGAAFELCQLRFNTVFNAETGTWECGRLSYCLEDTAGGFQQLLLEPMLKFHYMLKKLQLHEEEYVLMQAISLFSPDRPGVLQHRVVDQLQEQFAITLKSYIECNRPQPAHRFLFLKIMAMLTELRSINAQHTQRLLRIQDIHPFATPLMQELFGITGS

`Nc1ccc(-c2ccc(F)cc2)cc1`: the compound was classed as inactive in assay [1], in assay [2], in assay [3], in assay [4] and in assay [5].
On to `CC(C)c1ccc2c(c1)CC[C@H]1[C@](C)(CN)CCC[C@]21C`, for which the result in assay [1] and in assay [3] was inactive. Besides, the AC50 – broadly, the concentration at which the activity in the assay is half-maximal – is 6.02 µM (active) in assay [2] and 6.76 µM (active) in assay [5].
`CCCOC(=O)CCCCC(=O)OCCC`: the outcome in assay [1], in assay [2], in assay [3], in assay [4] and in assay [5] was inactive.
For the compound `CCC(C)OC(=O)c1ccc(O)cc1` (stereo not drawn), the compound was classed as inactive in assay [1] and in assay [5]. Besides, the AC50 was 62.1 µM (active) in assay [2] and 14.8 µM (active) in assay [3].
Turning to `CCCCCCCCCCCSCC(=O)O`, the AC50 is 7.11 µM (active) in assay [1] and 9.6 µM (active) in assay [2]. For the same compound, the compound was classed as inactive in assay [3] and in assay [5].
Take `CC(C)CCCCCOC(=O)CCS`: the call in assay [1], in assay [2], in assay [6] and in assay [5] was inactive. Also, the AC50 in assay [3] was 27.1 µM (active).
With `CCCCCCC(O)CO` (stereo not drawn), the call in assay [1], in assay [2], in assay [7], in assay [4] and in assay [5] was inactive.
Take `CCC(Cc1ccccc1)(C(=O)c1ccc(N2CCOCC2)cc1)N(C)C` (stereo not drawn): the compound was classed as inactive in assay [1], in assay [4] and in assay [5]. Moreover, the AC50 was 35.1 µM (active) in assay [2] and 2.42 µM (active) in assay [3].
For `CC(C)=CCC[C@H](C)CCO`, the result in assay [1], in assay [2], in assay [3] and in assay [5] was inactive.
Turning to `CC=C1CC2C=CC1C2` (stereo not drawn), the compound was classed as inactive in assay [1], in assay [4] and in assay [5]. Moreover, the AC50 in assay [2] was 25.9 µM (active); in assay [3], 7.51 µM (active).
In the case of `CCOC(=O)CC`, the result in assay [1], in assay [2], in assay [3] and in assay [5] was inactive.
Take `C=C[C@](C)(O)CC[C@@H]1[C@@]2(C)CCCC(C)(C)[C@@H]2CC[C@@]1(C)O`: the outcome in assay [1], in assay [2] and in assay [5] was inactive. For the same compound, in assay [3], the AC50 was 0.331 µM (active).
For the compound `CCCCCCCCO[C@@H]1O[C@H](CO)[C@@H](O)[C@H](O)[C@H]1O`, the compound was called inactive in assay [1], in assay [2], in assay [3], in assay [4] and in assay [5].
With `O=S(=O)(Oc1ccc(Cl)cc1Cl)c1ccccc1`, the compound was called inactive in assay [1] and in assay [5]. Further, the AC50 in assay [2] was 29.5 µM (active); in assay [3], 2.19 µM (active).
Turning to `CCCCCC/C=C\CCCCCCCC(=O)O`, the outcome in assay [1], in assay [2], in assay [6] and in assay [5] was inactive.
On to `c1ccc(CCCc2ccncc2)cc1`, for which the compound was classed as inactive in assay [1], in assay [3], in assay [4] and in assay [5]. Besides, the AC50 in assay [2] is 13.9 µM (active).
As for `O=C(O)c1ccccc1Nc1cccc(C(F)(F)F)c1`, the figures for the AC50 in assay [1] and in assay [2] were 40.1 µM (active) and 6.64 µM (active), respectively. Moreover, the result in assay [3] and in assay [5] was inactive.
Take `N#CCc1ccc(Cl)cc1Cl`: the result in assay [1], in assay [2], in assay [3] and in assay [5] was inactive.
Take `CC/C=C\C/C=C\C/C=C\CCCCCCCC(=O)O`: the compound was classed as inactive in assay [1], in assay [4] and in assay [5]. In addition, the AC50 in assay [2] was 14.6 µM (active).
Take `O=C1Nc2ccccc2C1(c1ccc(O)cc1)c1ccc(O)cc1`: the call in assay [1], in assay [2], in assay [3] and in assay [5] was inactive.
For the compound `CCN(Cc1cccc(S(=O)(=O)O)c1)c1ccc(C(=C2C=CC(=[N+](CC)Cc3cccc(S(=O)(=O)[O-])c3)C=C2)c2ccccc2)cc1`, the result in assay [1], in assay [3], in assay [6] and in assay [5] was inactive. The concentration at half-maximal activity (AC50) in assay [2] was 31.1 µM (active).
With `C=CCCCCCCCCC(=O)OCCCC`, the call in assay [1], in assay [3] and in assay [5] was inactive. Also, the AC50 in assay [2] is 67.8 µM (active).
On to `CC1(C)O[C@@H]2C[C@H]3[C@@H]4C[C@H](F)C5=CC(=O)C=C[C@]5(C)[C@@]4(F)[C@@H](O)C[C@]3(C)[C@]2(C(=O)CO)O1`, for which the call in assay [1], in assay [3] and in assay [5] was inactive.
For the compound `CCCCC(CC)COCC1CO1` (stereo not drawn), the result in assay [8], in assay [2], in assay [3], in assay [4] and in assay [5] was inactive.
As to `NC(=O)c1ccccc1O`, the compound was called inactive in assay [1], in assay [3] and in assay [5].

For the origin of these results see PubChem BioAssay (EPA / NIEHS).
